The full list was thinned out, with hits kept by preference.
Pf Dd2 growth: Plasmodium falciparum Dd2 growth inhibition; hit rate 4.3% among 120,000; Potency, µM (doses to about 28.9 µM), without a hit: at the top dose activity, negative = inhibition, most hits filed as inhibitors; P. falciparum Dd2 growth, SYBR Green, 72 h; active means well fitted inhibition curve with a large enough effect;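 further: plate controls were DMSO vehicle for no effect and reference drug for full effect; nearly all actives have a fitted effect of over 65% in size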
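Readout: SYBR Green fluorescence, 485 nm excitation, 535 nm emission, after ~16 h lysis at 37C. Before that, Dd2-infected red cells (2.5% hematocrit) grew 72 h with compound, 29 uM top final concentration.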
Numbers without * were called inactive; [ ] = dose if it differs, or a comment. Potency means the concentration at half of the fitted maximal effect.

What do the screens show for `O=C(NC1CCCCC1)c1ccc(CSc2nc3cccnc3n2Cc2cccc(F)c2)cc1`?
Pf Dd2 growth: 11.2µM*

Results for COc1ccc(S(=O)(=O)NC[C@H]2C[C@@H]3CCN2C[C@@H]3CN2CCc3ccccc32)cc1 ?
Pf Dd2 growth: 11.2µM*

How did Cc1noc(C)c1S(=O)(=O)N(C)C1CCOc2ccccc21 (stereo not drawn) do in these assays?
Pf Dd2 growth: -18.2%[44.1 µM]

What do the screens show for `COc1ncccc1-c1cnc2[nH]cc(CC(=O)Nc3ccncc3)c2c1`?
Pf Dd2 growth: inactive

Results for COc1ccc(S(=O)(=O)N(CCc2ccccc2)CC(=O)NCc2ccccc2)cc1 ?
Pf Dd2 growth: inactive

What do the screens show for `Cc1ccc(S(=O)(=O)Cc2noc([C@@H]3C[C@@H](O)CN3Cc3cccc(C#N)c3)n2)cc1`?
Pf Dd2 growth: 9.1%

What do the screens show for `Cn1nc(-c2ccc(F)cc2)cc1[C@H]1CN2CC[C@H]1C[C@@H]2COC(=O)Nc1cccc(C(F)(F)F)c1`?
Pf Dd2 growth: -19.3%

Results for O=C(Cc1cccs1)Nc1ccc2c(N3CCCCC3)ncnc2c1 ?
Pf Dd2 growth: 5.01µM*

Results for Cc1noc(C)c1CC(=O)N1CCCn2ccnc2C1c1ccccc1 (stereo not drawn) ?
Pf Dd2 growth: -10.0%

How did Cc1cccc(C(=O)N2CCC3(CC2)NC(=O)N(Cc2ccccc2)C3=O)c1 do in these assays?
Pf Dd2 growth: -21.9%

What do the screens show for `CCCS(=O)(=O)N1CCC(c2noc(-c3cnccn3)n2)C1` (stereo not drawn)?
Pf Dd2 growth: 22.1%[5.79 µM]

How did Clc1cc(NCc2cccs2)n2nccc2n1 do in these assays?
Pf Dd2 growth: -23.8%[44.1 µM]

How did CCOc1ccc(CN2C[C@@H]3C(=O)N(Cc4ccc5c(c4)OCO5)C(=O)[C@@H]3C2)cc1 do in these assays?
Pf Dd2 growth: -15.2%

What do the screens show for `Cc1ccccc1C(=O)Nc1nnc(S(=O)(=O)N2c3ccccc3CC2C)s1` (stereo not drawn)?
Pf Dd2 growth: -12.3%

What do the screens show for `c1ccc(CCN2CCNc3cc(NCCN4CCOCC4)ncc3C2)cc1`?
Pf Dd2 growth: -4.4%[44.1 µM]

How did c1ccc(Nc2cc3c(cn2)CN(Cc2cccs2)CCN3)cc1 do in these assays?
Pf Dd2 growth: 7.94µM*

Results for Cn1cc(-c2cnc3[nH]cc(CC(=O)NCc4ccncc4)c3c2)cn1 ?
Pf Dd2 growth: 3.98µM*

Results for COc1ccc(CCNC(=O)c2ccc3[nH]c(C)c(C)c3c2)cc1OC ?
Pf Dd2 growth: inactive

How did COc1ccc(Cl)cc1C(=O)NC1CCN(C(=O)c2cc3c(=O)[nH]c(C)cn3n2)CC1 do in these assays?
Pf Dd2 growth: 5.01µM*

Results for COc1ccc(C(=O)N2CCC3(CCC3OC)CC2)cc1 (stereo not drawn) ?
Pf Dd2 growth: 5.1%

Results for COC[C@@H]1CN(S(=O)(=O)c2ccccc2C)C[C@H]1c1ccncc1 ?
Pf Dd2 growth: -19.0%

What do the screens show for `COCC(=O)N[C@H]1C[C@@H](CO)N(Cc2ccc(C#N)cc2)C1`?
Pf Dd2 growth: inactive

How did Cc1ccc(C(=O)N2CCC3(CC2)N=C(c2ccccc2)NO3)cc1F do in these assays?
Pf Dd2 growth: inactive

How did CC(=O)N1CCC(N[C@@H]2CO[C@H](CNC(=O)C3CCCC3)[C@H]2O)CC1 do in these assays?
Pf Dd2 growth: 22.0%[44.1 µM]

How did CC(C)C[C@@H]1N[C@H](C(=O)NCCCn2ccnc2)Cc2c[nH]c3cccc1c23 do in these assays?
Pf Dd2 growth: 8.91µM*

Results for O=C1CC2(CCN(c3nc(-c4ccccc4)nc4c3CCC4)CC2)CN1 ?
Pf Dd2 growth: -21.0%

How did COc1ccccc1-c1ccc(CN)cc1 do in these assays?
Pf Dd2 growth: -26.5%[44.1 µM]

How did CCN1CCN(C2(C(=O)N3CCC(OC)CC3)Cc3ccccc3C2)CC1 do in these assays?
Pf Dd2 growth: inactive

Results for C=C[C@H]1CN2CC[C@H]1C[C@@H]2CNS(=O)(=O)c1ccc(Cl)cc1 ?
Pf Dd2 growth: -6.5%[44.1 µM]

How did CCCCC(=O)NC1CCN(c2cn[nH]c(=O)c2)CC1 do in these assays?
Pf Dd2 growth: 2.82µM*

How did COc1ccccc1CCC(=O)N1C[C@@H](CO)[C@H](c2ccncc2)C1 do in these assays?
Pf Dd2 growth: -23.7%

What do the screens show for `CCc1cccc(NC(=O)CN2C(=O)CN=C(c3ccccc3F)c3cc(Cl)ccc32)c1`?
Pf Dd2 growth: 16.2%

What do the screens show for `COC(=O)CNC(=O)N1CCC(Oc2ncccc2C(=O)N2CCCCC2)C1` (stereo not drawn)?
Pf Dd2 growth: 3.7%

Results for Cn1nccc1C(=O)N1[C@@H]2CC[C@H]1CC(NC(=O)c1ccncc1)C2 (stereo partly drawn) ?
Pf Dd2 growth: 19.0%

What do the screens show for `Cc1ccc(C2(O)CCN(CC(c3ccccc3)c3ccccc3)CC2)nc1`?
Pf Dd2 growth: 2.82µM*

How did Cc1cccc(CC(=O)NCCC2CCN(C(=O)Nc3cc(F)cc(F)c3)CC2)c1 do in these assays?
Pf Dd2 growth: -25.2%

What do the screens show for `COc1ccccc1C(=O)N1CCC(Oc2ccccc2)C1` (stereo not drawn)?
Pf Dd2 growth: inactive

What do the screens show for `CCCc1noc(-c2ccn3c(CNC(=O)CCC4CCCC4)nnc3c2)n1`?
Pf Dd2 growth: inactive

Results for CCNC(=O)N1[C@H]2CC[C@@H]1c1cnc(-c3ccccc3)nc1C2 ?
Pf Dd2 growth: -20.6%

How did Cc1nc(N2CCCCC2)n(CC(=O)Nc2cccc(C(F)(F)F)c2)c(=O)c1C do in these assays?
Pf Dd2 growth: -34.5%

How did COC(=O)[C@@H]1CN(C(=O)Nc2ccccc2)CCN1C(C)=O do in these assays?
Pf Dd2 growth: -7.6%[44.1 µM]

Results for CC(C)C[C@@H]1N[C@H](C(=O)NCCOc2ccccc2)Cc2c[nH]c3cccc1c23 ?
Pf Dd2 growth: 12.6µM*

What do the screens show for `COC[C@]1(O)CCN(C(=O)c2c(F)ccc(OC)c2F)CC1(C)C`?
Pf Dd2 growth: -10.0%

Results for Cc1nnc(-c2cc(-c3cccc(F)c3)ccn2)n1CCN1CCOCC1 ?
Pf Dd2 growth: inactive

How did COc1ncccc1CNC[C@H]1Cn2c(-c3ccc(F)cc3)cnc2CO1 do in these assays?
Pf Dd2 growth: 25.1µM*

Results for Cc1c(C(=O)N2C[C@@H](C(=O)O)[C@H](c3ccccc3)C2)sc2nc[nH]c(=O)c12 ?
Pf Dd2 growth: 0.4%

Results for Cc1cccc(NC(=O)CSc2nc(-c3ccccc3Cl)nc3c2Cc2c(CO)cnc(C)c2O3)c1C ?
Pf Dd2 growth: -1.4%

What do the screens show for `Cc1ccsc1CN1CCC[C@H]1C(=O)N1CCCCCCNC(=O)CC1`?
Pf Dd2 growth: inactive

What do the screens show for `COC(=O)CNC(=O)N1CCC(OC2CCN(S(C)(=O)=O)CC2)CC1`?
Pf Dd2 growth: 3.2%

Results for CCC(=O)N1CCc2sc(C(=O)NCc3cccnc3)cc2C1 ?
Pf Dd2 growth: inactive

Results for CC(=O)Nc1ccc(CN2CC3(C2)C(=O)N(Cc2ccc(C)o2)C(=O)[C@@H]2C[C@@H](O)CN23)cc1 ?
Pf Dd2 growth: -20.4%

Results for Cn1nnnc1C1CCCN(C(=O)c2cccc3[nH]ccc23)C1 (stereo not drawn) ?
Pf Dd2 growth: -5.7%

How did Cc1noc(C)c1CC(=O)N1CCC(OCC2CC2)C1 (stereo not drawn) do in these assays?
Pf Dd2 growth: 10.5%

Results for O=C(Cc1c[nH]c2ncc(-c3ccccc3Oc3ccccc3)cc12)NCc1cccnc1 ?
Pf Dd2 growth: inactive

How did COc1ccc(-c2onc(C)c2C(=O)NCc2cccs2)cc1 do in these assays?
Pf Dd2 growth: -7.8%

Bioassay records (PubChem)
